High-throughput results from PubChem.
GALR2 antag – GALR2 (human) receptor antagonism; GALR2-expressing cells, antagonist mode; AID 828; hit rate 0.39% among 140,000; inhibition, % at 4 µM; in the data active means inhibition above about 27%;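 further: cells stimulated with galanin 1-16 at roughly its EC80; 0% = agonist challenge control and 100% = basal control without agonist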
S1P2 ag – activates the human S1P2 receptor | S1P2-expressing cell line, agonist reporter read-out | activation, % at 4.5 µM | hit rate 0.46% among 97,000 | O95136; in the data active means activation above about 16%;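 further: 0% = vehicle low control and 100% = maximal reference agonist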
Smad3 inh – inhibitors of human Smad3 transcription factor binding | TR-FRET Smad3/Dy647-FoxH1 peptide binding, europium anti-His | inhibition, % at 25 µM | hit rate 0.29% among 88,000 | P84022;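 active means compounds that reduce the energy-transfer binding signal between the protein and its labelled peptide by more than half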;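 further: 0% = Smad3 plus labelled peptide maximal FRET and 100% = peptide-only background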
Target sequence (P84022 whole entry, looked up): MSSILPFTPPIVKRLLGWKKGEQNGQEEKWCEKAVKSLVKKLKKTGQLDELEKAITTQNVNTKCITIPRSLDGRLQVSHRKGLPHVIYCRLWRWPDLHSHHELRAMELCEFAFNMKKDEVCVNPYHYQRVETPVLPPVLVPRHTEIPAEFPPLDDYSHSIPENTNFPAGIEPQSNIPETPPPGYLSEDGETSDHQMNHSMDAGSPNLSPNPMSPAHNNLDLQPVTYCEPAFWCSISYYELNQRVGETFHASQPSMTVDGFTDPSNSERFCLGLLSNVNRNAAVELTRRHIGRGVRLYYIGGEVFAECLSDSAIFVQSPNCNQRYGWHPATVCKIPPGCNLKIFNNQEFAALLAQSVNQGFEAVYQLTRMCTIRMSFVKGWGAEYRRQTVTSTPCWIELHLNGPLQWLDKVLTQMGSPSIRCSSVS
MT1-MMP txn act – MT1-MMP promoter transcription activation. AID 750. HT1080 MT1-MMP promoter luciferase reporter, luminescence, overnight; stronger effect = higher value. hit rate 0.16% among 86,000. activation factor at 10 µM;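 active means activation factor of at least 2 for MT1-MMP transcription at 10 µM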
S1P2 blocker – antagonists of human S1P2 receptor; O95136; cell-based S1P2 antagonist assay, inhibition at 5 uM; inhibition, % at 5 µM; hit rate 0.21% among 97,000; AID 736; in the data active means inhibition above about 45%;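 further: CRE beta-lactamase reporter cells expressing human S1P2 stimulated with S1P; 0% = agonist at EC80 alone and 100% = agonist plus reference antagonist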
GALR2 ag – activates the human galanin receptor 2; hit rate 0.48% among 140,000; GALR2-expressing cells, agonist activation read-out; O43603; activation, % (concentration not given with the values); in the data active means activation above about 5%, passing the limit was not always enough;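 further: 0% = vehicle buffer wells and 100% = reference agonist at full effect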
GALR2 ag confirm – GALR2 (human) agonism confirmed; GALR2-expressing cells, agonist activation; activation, % at 5.6 µM; hit rate 10% among 460; shares compounds with GALR2 ag; AID 864; in the data active means activation above about 8.4%;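 further: 0% = buffer-only vehicle wells and 100% = full reference agonist response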
BLA activ ctr – activates beta-lactamase reporter in GALR2 agonist counterscreen. activation, % at 5.6 µM. CHO NFAT-bla reporter, beta-lactamase FRET activation. AID 865. hit rate 10% among 460. shares compounds with GALR2 ag;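 active means activation above the screen-wide mean activation plus 3 SD, cut at about 8% in these data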;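 further: 0% = DMSO with PBS wells and 100% = thapsigargin positive control wells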
* hit, by the source's call; · = not tested or not shown. Shown are actives, neighbours in structure and some others; about 1.4% of the full set was active somewhere.

SMILES	GALR2 antag	S1P2 ag	Smad3 inh	MT1-MMP txn act	S1P2 blocker	GALR2 ag	GALR2 ag confirm	BLA activ ctr
CCCCn1c(NC(=O)c2ccc(F)cc2)c(C#N)c2nc3ccccc3nc21	·	·	·	1	·	·	·	·
CC1OC2(OC1C)C(=O)Nc1ccccc12 (centres undefined)	-4.2	-4.1	0.6	1.1	-10.0	24.1*	-0.8	-2.5
COCCNC(=O)[C@H](C)/C=C(\I)C(NC(=O)OCc1ccccc1)c1ccc(C(=O)OC)cc1 (some centres undefined)	·	·	·	1.1	·	·	·	·
COc1ccc(-n2nc(C(=O)NCc3ccco3)c3c4ccccc4n(C)c3c2=O)cc1	11.8	·	4.9	1.1	·	-0.7	·	·
COC(=O)Cc1c(C)c2cc(Cl)c(OC(=O)c3ccco3)cc2oc1=O	13.4	4.5	2.8	1	-12.9	12.7*	0.8	3.0
Clc1ccc(CSC2=NCCN2)cc1Cl	·	·	7.4	·	·	·	·	·
CC(=O)NC1=C(N(C)C2CCS(=O)(=O)C2)C(=O)c2ccccc2C1=O (centres undefined)	0.0	·	·	·	·	35.5*	-1.1	-1.6
O=S(=O)(Nc1cc2nc3ccccc3nc2n1Cc1ccccc1)c1ccc(Cl)cc1	17.6	·	·	·	·	13.6*	4.6	1.2
CC(=O)Nc1nc(NC(C)=O)c2[nH]c(CO)nc2n1	·	·	9.9	·	·	·	·	·
CCOC(=O)C1=CN(C)C=C(C(=O)OCC)C1c1ccsc1	-1.2	12.0	·	0.9	2.7	9.8	1.6	5.1
Cc1ccc(-n2nc(C(=O)NCc3ccc(C)o3)c3c4ccccc4n(C)c3c2=O)cc1	-17.0	0.9	-0.9	1.1	2.9	13.8*	-0.5	-2.3
Cc1ccc(S(=O)(=O)NC(=O)NCc2ccc3c(c2)OCO3)cc1	-1.6	-4.6	·	1.1	16.4	152.3*	-0.4	-2.0
CC(=O)c1ccc(OCCCC(=O)OCC(=O)N2CCN(c3ccccc3)CC2)cc1	12.5	-7.1	5.3	1	-3.7	68.0*	-1.0	-1.9
Cc1nc(-n2[nH]c3c(c2=O)CCCC3)[nH]c(=O)c1Cc1ccccc1	-1.1	-4.5	·	·	13.3	8.6	4.9	29.3*
COc1cc(/C=N/NC(=O)c2ccc(COc3cc(C)ccc3C(C)C)cc2)cc(OC)c1O	0.1	·	·	·	·	8.4*	7.6	-1.2
C[C@@H]1O[C@H](O)[C@@H](O)[C@H](O)[C@H]1O	·	·	9.7	·	·	·	·	·
CC1=CC2=NC(=O)/C(=C\c3cc(C)n(-c4ccc(F)cc4)c3C)C(=N)N2O1	-10.8	·	·	·	·	11.7*	7.8	10.6*
C=CCN=C(NC#N)SCc1ccccc1	9.2	-3.5	7.0	1.2	-8.9	-2.6	·	·
Cc1ccc(OCc2nc(-c3ccccn3)n[nH]2)cc1	-1.7	-2.4	6.8	1.5	-12.2	72.6*	-1.1	-2.1
O=C(O)[C@H]1CCCN1Cc1c[nH]c2ccccc12	·	·	-1.9	·	·	·	·	·
Nc1ccn([C@H]2O[C@H](COC(=O)C34CC5CC(CC(C5)C3)C4)[C@@H](O)[C@@H]2O)c(=O)n1	·	·	-1.5	·	·	·	·	·
O=C(COC(=O)c1cc(Cl)ccc1Cl)NCCN1C(=O)CSC1=O	19.2	·	·	·	·	12.2*	-0.7	-2.5
NCCSCCC(=O)O	·	·	39.2	·	·	·	·	·
CCCS(=O)(=O)c1snnc1C	-15.0	-3.5	8.1	1.2	-5.0	14.0*	-0.6	0.3
O=S(=O)(Nc1ccc2c(c1)OCO2)c1ccccc1	0.9	-5.4	-5.6	1.1	7.5	34.0*	-0.2	-0.5
SMILES	GALR2 antag	S1P2 ag	Smad3 inh	MT1-MMP txn act	S1P2 blocker	GALR2 ag	GALR2 ag confirm	BLA activ ctr
CN(C)CCN(c1ccccn1)c1ccccn1	·	·	17.3	·	·	·	·	·
COc1cc(NC(=O)c2ccc(Cl)cc2Cl)ccc1-c1cc2ccccc2oc1=O	-13.7	4.2	·	·	22.5	13.2*	5.7	2.0
COCCCNC(=O)c1c(N)n(-c2ccc(S(N)(=O)=O)cc2)c2nc3ccccc3nc12	3.8	10.2	·	·	-20.4	3.3	·	·
C[N+]1(NCC[N@+]2(C)CCc3ccccc3C2)CCCCC1	·	·	94.6*	·	·	·	·	·
COc1ccc(OCCn2cc(/C=C(\C#N)C(=O)NCc3ccco3)c3ccccc32)cc1	0.8	·	·	·	·	13.2*	4.4	2.6
O=C(O)CC12C[C@@H]3C[C@@H](CC(O)(C3)C1)C2	·	·	1.6	·	·	·	·	·
CCOC(=O)c1cc(C(=O)OCC)c2ccccn2c1=O	-8.0	12.1	·	·	-23.6	15.1*	1.8	5.9
COc1ccc(OC)c(CN2CCCC(C(=O)N3CCCCC3)C2)c1 (centres undefined)	3.2	0.3	9.1	1.1	15.9	72.1*	-0.3	-2.1
COc1ccc([C@@H](Nc2ncccn2)c2cc3c(cc2O)OCO3)cc1	·	·	9.5	·	·	·	·	·
Cc1cc2c(c(=O)n1Cc1ccc3c(c1)OCO3)C(c1cccnc1)C(C#N)=C(N)O2 (centres undefined)	-2.6	-11.4	0.1	1	9.3	23.3*	-0.8	-1.6
COc1ccc(-c2noc(CCC(=O)NC3CCCCC3)n2)cc1OC	4.5	2.2	3.0	1.2	-2.1	-3.2	·	·
C(/C=C/c1ccccc1)=Nc1ccc2c(c1)Cc1ccccc1-2	·	·	-2.6	·	·	·	·	·
CCNC(=O)c1cc2c(=O)n3cccc(C)c3nc2n(CCc2ccccc2)c1=N	4.2	-3.6	5.8	1.1	-0.1	-0.3	·	·
CC1CN(Cc2cc(=O)[nH]c(C(C)C)n2)CC(C)O1 (centres undefined)	-10.6	-0.2	·	·	-0.5	45.7*	-0.5	-0.4
O=C(Oc1ccc(F)cc1C(=O)/C=C/c1cccs1)c1cccc([N+](=O)[O-])c1	11.3	-4.1	-4.5	1.1	9.9	39.4*	1.6	3.5
Cc1ccc2nc(-c3ccc(NS(=O)(=O)c4ccccc4)cc3)sc2c1	-8.3	·	·	·	·	11.0*	0.2	2.1
C=CCNC(=O)c1c(N)n(-c2cccc(S(N)(=O)=O)c2)c2nc3ccccc3nc12	-5.9	10.1	16.3	1.1	1.5	8.3	1.9	5.6
CC(C)[C@@H]1OC(=O)C=CC=CC=CC=CC=CC[C@@H](O)[C@H](C)[C@@H](O)C[C@H](O)C[C@H](O)C[C@H](O)C[C@H](O)C[C@H](O)C[C@H](O)C=C[C@@H]1C	·	·	26.1	·	·	·	·	·
CC(=O)/C(=C\c1ccccc1F)C(=O)c1ccccc1	·	·	-6.5	·	·	·	·	·
O=C(NCc1ccco1)c1cccc(F)c1	-8.7	-2.6	-10.7	1.3	21.1	8.3	-1.0	-1.0
Cc1cc(C(C)(C)C)cc(CNC2CCCCC2)c1O	·	·	1.6	·	·	·	·	·
O=C(O)c1ccccc1C(=O)Nc1ccc(S(=O)(=O)NC2CCCCC2)cc1	0.1	·	·	·	·	14.5*	-0.8	-1.9
